Read-out in test [1]: Transforming Growth Factor (TGFB1), TGFB1 (gene 7040)
In words: LTEA_HepaRG_TGFB1: Life Technologies and Expression Analysis (LTEA) Assay for Transforming Growth Factor (TGFB1) Transporter using HepaRG (AID 2283533). Particulars: mRNA level, 48 h; actives raise or lower the signal. Put shortly: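 HepaRG, 48 h post-plating, switched to serum-free induction medium; chemicals 100 uM top, half-log, 8 pts, 0.5% DMSO, dup; 48 h exposure; RNA → Fluidigm TaqMan qRT-PCR; norm ACTB/GAPDH/POLR2A; bidirectional fit vs DMSO.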

Read-out in test [2]: TIMP1, TIMP1 (gene 7076)
In words: LTEA_HepaRG_TIMP1: Life Technologies and Expression Analysis (LTEA) Assay for TIMP1 using HepaRG (AID 2283534).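 On outcome: TaqMan qRT-PCR signal normalized to ACTB GAPDH and POLR2A housekeeping genes.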 Particulars: mRNA level, 48 h; actives raise or lower the signal. Put shortly: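 Readout is TIMP1 mRNA level measured by qRT-PCR and normalized to three housekeeping genes. Human HepaRG cells were treated for 48 h in duplicate at eight concentrations up to 100 uM (0.5% DMSO); gain or loss fitted against DMSO.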

Read-out in test [3]: Tumor necrosis factor receptor 1 (TNFRSF1A), TNFRSF1A (gene 7132)
The test is described as follows: LTEA_HepaRG_TNFRSF1A: Life Technologies and Expression Analysis (LTEA) Assay for Tumor necrosis factor receptor 1 (TNFRSF1A) using HepaRG (AID 2283535). Particulars: mRNA level, 48 h; actives raise or lower the signal. Put shortly:
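Read-out is TNFRSF1A transcript level by TaqMan qRT-PCR, normalized to three housekeeping genes, scored as gain or loss of signal versus 0.5% DMSO. Human HepaRG cells received test chemicals for 48 h at up to 100 uM (half-log series).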

Read-out in test [4]: Thyroid Hormone Responsive (THRSP), THRSP (gene 7069)
In words: LTEA_HepaRG_THRSP: Life Technologies and Expression Analysis (LTEA) Assay for Thyroid Hormone Responsive (THRSP) using HepaRG (AID 2283536). Particulars: mRNA level, 48 h; actives raise or lower the signal. Put shortly: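 THRSP transcript quantified by Fluidigm qRT-PCR against three housekeeping genes after 48 h chemical exposure of HepaRG cells in serum-free induction medium; eight-point half-log series, top 100 uM, 0.5% DMSO vehicle, duplicate wells.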

Read-out in test [5]: Cellular tumor antigen p53 (Homo sapiens) (UniProt P04637)
The test is described as follows: LTEA_HepaRG_TP53: Life Technologies and Expression Analysis (LTEA) Assay for Tumor Protein P53 (TP53) using HepaRG (AID 2283537). The conditions noted are these: mRNA level, 48 h; actives raise or lower the signal. Put shortly:
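HepaRG, 48 h exposure, top 100 uM, half-log 8-point, 0.5% DMSO vehicle, duplicates. Read: TP53 mRNA by TaqMan qRT-PCR, normalised to ACTB/GAPDH/POLR2A; bidirectional fit vs DMSO.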

Read-out in test [6]: UDP glucuronosyltransferase (UGT1A1), UGT1A1 (gene 54658)
The test is described as follows: LTEA_HepaRG_UGT1A1: Life Technologies and Expression Analysis (LTEA) Assay for UDP glucuronosyltransferase (UGT1A1) using HepaRG (AID 2283538). The conditions noted are these: mRNA level, 48 h; actives raise or lower the signal. Put shortly:
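HepaRG, 48 h chemical exposure (top 100 uM, half-log 8-pt, 0.5% DMSO vehicle), duplicate wells; qRT-PCR (TaqMan, Fluidigm array) for UGT1A1 mRNA, housekeeping-normalized; bidirectional curve fit vs DMSO baseline.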

Read-out in test [7]: UDP glucuronosyltransferase (UGT1A6), UGT1A6 (gene 54578)
The test is described as follows: LTEA_HepaRG_UGT1A6: Life Technologies and Expression Analysis (LTEA) Assay for UDP glucuronosyltransferase (UGT1A6) using HepaRG (AID 2283539). The conditions noted are these: mRNA level, 48 h; actives raise or lower the signal. Put shortly:
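HepaRG, 48 h post-plating switch to serum-free induction medium; chemical 48 h, 100 uM top, half-log x8, duplicate, 0.5% DMSO. Phenobarbital 1mM induction control. UGT1A6 mRNA by TaqMan qRT-PCR; gain/loss fit vs DMSO.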

Read-out in test [8]: X-box binding protein 1 (XBP1), XBP1 (gene 7494)
The test is described as follows: LTEA_HepaRG_XBP1: Life Technologies and Expression Analysis (LTEA) Assay for X-box binding protein 1 (XBP1) using HepaRG (AID 2283540). The conditions noted are these: mRNA level, 48 h; actives raise or lower the signal. Put shortly: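 Transcript levels of XBP1, measured by qRT-PCR and normalised to three housekeeping genes, were fitted bidirectionally relative to 0.5% DMSO controls. Human HepaRG cells received eight-point half-log dilutions from 100 uM for 48 h.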

Test [9] can be described thus: LTEA_HepaRG_LDH_cytotoxicity: Cytotoxicity Assessment in the Life Technologies and Expression Analysis (LTEA) Assay (AID 2283563; active means hit-call score of the fitted dose curve at least 0.9, where 1 is the maximum;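 on AC50: LDH activity released into spent culture medium as a marker of cell death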). Put shortly:
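Cells were thawed and plated for 48 h. Medium was then replaced with serum-free induction medium. Chemicals (8 half-log points, maximum 100 uM, 0.5% DMSO) were added in duplicate for 48 h, after which spent medium was assayed for LDH.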

Test [10] in a line: ATG_XTT_Cytotoxicity: Cytotoxicity Assessment in the Attagene TRANS-FACTORIAL HepG2 Assay (AID 2283584; active means hit-call score of the fitted dose curve at least 0.9, where 1 is the maximum). Put shortly:
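Cells: human HepG2, transiently transfected with MRTU reporter constructs. Exposure 24 h. Readout: XTT, cell number. Baseline/neg ctrl DMSO; loss-of-signal scored.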

These results are taken from PubChem BioAssay (EPA / NIEHS).

Records with an inconclusive call do not appear. The source made the active and inactive calls. How the source made its calls, unless noted: active means hit-call score of the fitted dose curve at least 0.9, where 1 is the maximum; inactive means score below 0.9.

Cellular tumor antigen p53 (Homo sapiens), sequence (P04637 whole entry, looked up): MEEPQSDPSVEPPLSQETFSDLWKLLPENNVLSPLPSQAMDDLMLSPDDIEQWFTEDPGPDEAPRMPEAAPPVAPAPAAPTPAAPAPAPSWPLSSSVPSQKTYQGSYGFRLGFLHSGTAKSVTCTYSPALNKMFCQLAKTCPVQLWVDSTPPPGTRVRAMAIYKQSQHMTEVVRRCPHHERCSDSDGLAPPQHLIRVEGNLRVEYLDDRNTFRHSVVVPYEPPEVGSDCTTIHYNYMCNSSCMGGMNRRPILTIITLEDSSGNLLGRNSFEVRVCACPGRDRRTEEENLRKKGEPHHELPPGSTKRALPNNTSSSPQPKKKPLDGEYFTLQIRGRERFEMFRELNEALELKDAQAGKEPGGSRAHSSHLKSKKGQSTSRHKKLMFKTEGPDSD

`CC(C)CCO`: the outcome in [1], in [2], in [3], in test [4], in [5] and in test [6] was inactive. Further, the result in test [7], in test [8] and in test [9] was inactive.
For `CC(C)=CCC/C(C)=C/CO`, the compound was classed as inactive in test [1], in [2], in [3], in test [4], in test [5] and in test [6]. Also, the result in test [7], in [8] and in [9] was inactive.
Regarding `Fc1ccccc1[C@@H](F)COC1CCC(Nc2ncnc3[nH]ncc23)CC1` (some centres not stated), the result in [1], in test [2], in [3], in test [4], in [5] and in test [8] was inactive. Further, the compound was classed as inactive in [9]. In addition, the results for the AC50 in [6] and in [7] were 68 µM (active) and 50 µM (active), respectively.
Regarding `COC(=O)c1ccccc1O`, the compound was classed as inactive in test [1], in test [2], in [3], in test [4], in test [5] and in [6]. Moreover, the compound was called inactive in test [7], in test [8] and in test [9].
On to `COc1ccc2sc(C(=O)Nc3nnn[nH]3)c(OC(C)C)c2c1`, for which the compound was called inactive in [1], in [2], in test [8] and in test [9]. Moreover, the concentration at half-maximal activity (AC50) in test [3] is 39 µM (active); in [4], 50 µM (active); in test [5], 38.9 µM (active); in test [6], 12.9 µM (active); in test [7] it was 50 µM (active).
On to `CCNc1ccccc1`, for which the call in test [1], in test [2], in test [3], in [4], in test [5] and in [6] was inactive. Moreover, the compound was classed as inactive in [7], in test [8] and in test [9].
In the case of `CNS(=O)(=O)c1cc(C(=O)N2CCC(CCN3C4CCC3CC(n3c(C)nc5ccccc53)C4)(c3cccc(F)c3)CC2)c(Cl)cc1F` (configuration not stated), the half-maximal activity concentration (AC50) in test [1] is 19.4 µM (active); in [6], 9.92 µM (active); in test [7], 50 µM (active); in test [9], 32.2 µM (active). Further, the compound was called inactive in test [2], in test [3], in [4], in [5] and in test [8].
`Nc1ccc(Nc2ccccc2)cc1`: the outcome in test [1], in [2], in [3], in [4], in [5] and in test [7] was inactive. Moreover, the outcome in test [8] and in [9] was inactive. Moreover, the half-maximal activity concentration (AC50) in test [6] was 50 µM (active).
Take `C[C@](N)(Cc1ccc(O)c(O)c1)C(=O)O`: the compound was classed as inactive in [1], in test [2], in test [3], in test [4], in test [5] and in test [6]. Moreover, the call in test [7], in test [8] and in test [9] was inactive.
For `CCOCCOCCOCCO`, the compound was classed as inactive in [1], in [2], in test [3], in [4], in test [5] and in test [6]. Moreover, the result in [7], in test [8] and in [9] was inactive.
With `CCOCCO`, the outcome in test [1], in [3], in test [4], in [5], in test [6] and in test [7] was inactive. In addition, the compound was classed as inactive in [8] and in test [9].
On to `CC(C)=CCCC(C)=CC=O`, for which the compound was called inactive in test [1], in test [2], in test [3], in test [4], in test [5] and in test [6]. Moreover, the outcome in test [7], in [8], in test [9] and in test [10] was inactive.
As to `O=C1CCC(N2C(=O)c3ccccc3C2=O)C(=O)N1` (configuration not stated), the compound was called inactive in [1], in test [3], in test [4], in test [5], in [6] and in test [7]. Further, the call in test [8] and in [9] was inactive.
For `Cc1ccc(S(=O)(=O)O)cc1C`, the compound was classed as inactive in test [1], in test [2], in test [3], in [4], in [5] and in test [6]. The outcome in test [7], in test [8] and in test [9] was inactive.
Take `COC(=O)CC(=O)OC`: the outcome in test [1], in [3], in [4], in test [5], in test [6] and in test [7] was inactive. Also, the call in test [8] and in test [9] was inactive.
For `CC(=O)c1ccc2c(c1)[C@H](NC(=O)c1ccc(F)cc1)[C@@H](O)C(C)(C)O2`, the outcome in test [1], in test [3], in test [4], in test [5], in [7] and in test [8] was inactive. Also, the result in test [9] was inactive. In test [6], the half-maximal activity concentration (AC50) was 22.6 µM (active).
`CC(C)c1cccc(C(C)C)c1N1C(=O)c2ccc(O)cc2C1=O`: the compound was called inactive in [1], in [2], in test [3], in [5], in test [7] and in [8]. Moreover, the result in test [9] and in [10] was inactive. Besides, the half-maximal activity concentration (AC50) in [4] was 90.2 µM (active); in test [6], 10.8 µM (active).
Turning to `CCc1cc(SCc2sc(-c3ccc(C(F)(F)F)cc3)nc2CN2CCN(c3ccc(OC)cc3)CC2)ccc1OCC(=O)O`, the concentration at half-maximal activity (AC50) is 28.9 µM (active) in test [1]; 94 µM (active) in test [2]; 5 µM (active) in [3]; 7.74 µM (active) in test [5]; 7.28 µM (active) in test [6]; 7.77 µM (active) in test [7]. The values for the AC50 in test [8] and in test [9] were 94 µM (active) and 16.2 µM (active), respectively. For the same compound, the compound was called inactive in test [4].
`Cc1ccc(N)cc1O`: the compound was classed as inactive in test [1], in test [3], in test [5], in test [6], in test [7] and in [8]. Moreover, in test [9], the compound was called inactive. Besides, the AC50 in [4] is 25.2 µM (active).
`O=C(O)c1cccc(N(Cc2cccnc2)c2ccc(OC(F)F)c(OC(F)F)c2)c1`: the outcome in test [1], in test [2], in [4], in [5], in test [7] and in test [8] was inactive. The compound was classed as inactive in test [9]. Besides, the concentration at half-maximal activity (AC50) in [6] is 25 µM (active).
With `Cn1c(=O)cc(Oc2ccc(F)cc2F)c2cnc(NCC(C)(C)O)nc21`, the compound was classed as inactive in test [1], in test [3], in test [4], in test [5], in [6] and in test [7]. For the same compound, the compound was called inactive in test [8] and in [9].
For `O=C1OC(=O)C2C3C=CC(C3)C12` (configuration not stated), the outcome in [1], in test [3], in [4], in test [5], in test [6] and in [7] was inactive. Also, the compound was classed as inactive in test [8] and in test [9].
